The record followed here is PubChem BioAssay AID808 (Columbia University Molecular Screening Center, 2007).

In all, about 93,000 compounds went through this assay and about 180 (0.19%) were called active. The full list was thinned out, with actives kept by preference. A number with no mark means an inactive call.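 How the source made its calls: active means activation above the screen mean plus 3 SD, with well images confirming the hit on visual review (cut at about 28% in these data, passing the limit was not always enough); inconclusive means activation above that limit but images do not confirm it; inactive means activation not above that limit.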

This assay in a line: enhancers of endothelial VCAM-1 upregulation by TNFa – imaging, HUVEC, TNFa stimulus, immunofluorescence, primary screen (AID 808).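 Further: signal is the number of cytoplasmic VCAM-1 stained grains per positive cell.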 To be noted: HUVEC TNFa-stimulated VCAM-1 immunofluorescence, high-content imaging; at 2 µM; active compounds read high; scaled per plate to unstimulated/TNFa-only wells.
For the molecule `CN(C)CCCn1c(N)c(C#N)c2nc(C#N)c(C#N)nc21`, the activation was -7.9%.
To `O=C(Nc1nncs1)c1ccccc1NS(=O)(=O)c1cccs1` belongs 5.4%.
Then `O=[N+]([O-])c1ccccc1/C=N/n1c(COc2ccccc2)n[nH]c1=S`, with -14.7%.
Then `CCN(CC)P(=O)(/C(Cl)=C\Nc1c(C)n(C)n(-c2ccccc2)c1=O)N(CC)CC`, with 10.1%; and `CCC(=O)c1ccc(OCC(O)CN2CCN(c3cccc(C(F)(F)F)c3)CC2)cc1` (stereo unspecified), with 4.1%.
For the molecule `Cc1ccc(S(=O)(=O)N(CC(=O)NCCSC2CCCCC2)c2ccccc2F)cc1`, the activation is 8.5%.
`C/C(=N\NC(=O)c1ccc(C)cc1)C1C(=O)c2ccccc2C1=O`: the activation was -6.4%.
As to `CC1(C)OC(=O)N2CCc3ccccc3C21C` (stereo unspecified), the activation is 0.2%.
As for `Cc1cnc(NC(=O)CSc2nnc(-c3ccccc3)n2Cc2ccccc2)s1`, the activation was -2%.
Regarding `Cn1c(=O)n(C)c2cc(CNc3ccc(N4CCOCC4)c(C(=O)O)c3)ccc21`, the activation was -26.1%.
Then `CSCCC(C(=O)NC1=NCCS1)N1C(=O)c2ccccc2C1=O` (stereo unspecified), with 5.7%; and `CC(=O)Nn1cc2c(=O)n(C)c(=O)n(C)c2c1`, with -8.2%; and `O=C(Nc1ncc2c(n1)CC(c1ccco1)CC2=O)c1ccc(Cl)cc1` (stereo unspecified), with -91.4%.
To `Cc1ccc(-c2csc(NC(=O)c3cccs3)n2)cc1` belongs 5.6%.
Then `COc1cc(OC)c(C(=O)NC2CCCCCC2)cc1OC`, with -3.2%.
For the molecule `CCCN1C(=O)C(NS(=O)(=O)c2ccc(N)cc2)(C(F)(F)F)C(C(=O)OC)=C1C` (stereo unspecified), the activation is 1.5%.
`Cn1c2ccccc2c2c(C(=O)N3CCN(c4ccc(F)cc4)CC3)cn(C3CCCC3)c(=O)c21`: the activation is -11.3%.
To `Brc1ccc(-c2nnc(-c3ccccc3)o2)o1` belongs 20.5%.
To `Cc1cc(C)n(-c2nc(O)cc(=O)[nH]2)n1` belongs -0.9%.
To `C=C(Cl)COC(=O)C1C2C=CC(C2)C1C(=O)O` (stereo unspecified) belongs 12.1%.
Take `CC1(C)Cc2cccc(OCC(N)=O)c2O1`: the activation was -5.6%.
Regarding `O=C(COC(=O)c1ccc(S(=O)(=O)N2CCc3ccccc3C2)cc1)NC(=O)NCc1ccco1`, the activation is -0.5%.
Then `Cc1ccc(CNC(=O)CCCNC(=O)c2ccc(Cl)cc2)n1C`, with 7.4%.
On to `c1ccc(CSc2nnc(-c3ccco3)n2Cc2ccccc2)cc1`, for which the activation is 1.1%.
To `CCC(C)(C)n1nnnc1C(c1cccs1)N1CCN(c2nc3ccccc3s2)CC1` (stereo unspecified) belongs 0.6%.
On to `O=C(CS(=O)(=O)c1cn(Cc2cccc(F)c2)c2ccccc12)N1CCCCC1`, for which the activation was -50.1%.
To `CCN(CC(=O)Nc1ccc2c(c1)OCCO2)Cc1cc(=O)oc2cc(C)c(C)cc12` belongs 54.4% (active).
To `CCCC(=O)n1nc(-c2ccccc2)nc1N` belongs 25.9%; to `O=C(COC(=O)C12CC3CC(CC(C3)C1)C2)NCc1ccco1`, 3.3%.
Then `CC(N)C12CC3CC(CC(O)(C3)C1)C2` (stereo unspecified), with 1%; and `CC(CCc1ccccc1)NC(=O)c1ccc(Br)o1` (stereo unspecified), with -95.4%.
For `C=CCn1c(COc2cccc3cccnc23)nnc1SCC(=O)OC`, the activation is -28.4%.
Then `CCOc1ccccc1Nc1nnc(SCc2ccc(C(=O)OC)o2)s1`, with -4.9%; and `CCOC(=O)CCc1c(C)c(C#N)c2[nH]c3ccccc3n2c1=O`, with 0.5%.
Consider `CCOc1cc(-c2cc(-c3ccc(OC)cc3)nc(N)c2C#N)ccc1O`, for which the activation is 32.6% (active).
To `O=C(Nc1ccc2nc3n(c(=O)c2c1)CCCCC3)c1ccccc1Cl` belongs -7.6%.
Turning to `CCCCN(C)C(=O)C1CCN(Cc2ccccn2)CC1`, the activation was 35.5% (active).
With `COC(=O)c1c(-c2cccs2)csc1NC(=O)CSc1ncnc2sc(C)c(C)c12`, the activation is 1.8%.
Then `Nc1nonc1-c1noc(-c2ccc(Br)o2)n1`, with 9.6%; and `CN(C)S(=O)(=O)c1ccc(N2CCCC2)c(C(=O)NCc2ccccc2)c1`, with -5.1%.
To `CCOC(=O)N1CCN(C(c2cccnc2)c2ccc3cccnc3c2O)CC1` (stereo unspecified) belongs -10%; to `CC(C)NC(=O)c1ccccc1S(=O)c1ccccc1C#N` (stereo unspecified), -0.6%.
Then `Cc1ccc(C)c(NC2=NCC(=O)N2c2ccc3c(c2)OCCO3)c1`, with 21.9%; and `CCOC(=O)N1CCC(NC(=O)c2ccc3nc(N4CCOCC4)sc3c2)CC1`, with -2.2%; and `Cc1c(Nc2cc(N3CCCC(C)C3)c3nonc3c2[N+](=O)[O-])c(=O)n(-c2ccccc2)n1C` (stereo unspecified), with -5.2%.
`CC1=NN(C(C)C)C(=O)C1`: the activation is 25% (active).
In the case of `COc1ccccc1NC(=O)CSc1nnc(Cn2nnc(-c3ccccc3)n2)n1-c1ccccc1`, the activation was 11.3%.
In the case of `COc1cc(C)nc(N2CCCC(C(=O)NCC(C)C)C2)n1` (stereo unspecified), the activation was 5.6%.
To `O=C(CSc1nc2ccccc2o1)N1CCN(c2ccc(Cl)cc2)CC1` belongs 6.9%; to `O=[N+]([O-])c1ccccc1OCCCCN1CCCCC1`, -6.6%; to `COc1ccc2c(c1)C=CC1(O2)N(CCO)c2ccccc2C1(C)C` (stereo unspecified), 1.4%.
To `O=C(c1ccc(Cl)cc1)c1ccc(OCC(O)CN2CCCCC2)cc1` (stereo unspecified) belongs -0.9%.
Then `COc1ccc(C(=O)OCC(=O)NCC2CCCCC2)cc1S(=O)(=O)N1CCCc2ccccc21`, with -5.3%.
With `Cc1ccc(-n2nc3ccc(NC(=O)/C=C/c4ccco4)cc3n2)cc1C`, the activation was -46.8%.
To `O=C1c2ccccc2C2=Nc3ccccc3SC(c3ccccc3F)C12` (stereo unspecified) belongs -0.2%; to `COc1ccc2c(c1OC)C(=O)N(c1ncn[nH]1)C2`, -7.1%.
Then `CCOC(=O)c1c(N=CN(C)C)c(C#N)c2n1CCCC2`, with -8.6%; and `O=C(Nc1ccc(Sc2ccc(Br)cc2)cc1)c1ccco1`, with -2.8%.
For `COC(=O)C1=C(C)N=C2SC(C)C(=O)N2C1/C=C/c1ccccc1` (stereo unspecified), the activation was -6.2%.
Turning to `Cc1ccc(OCc2nnc(NC(=O)OCC(C)C)s2)cc1`, the activation was 0.2%.
As to `Nc1cc(=O)nc(SCc2ccccc2)n1Cc1ccco1`, the activation is -95%.
